# Assay results from ChEMBL document CHEMBL4513216, “Probing the Open Global Health Chemical Diversity Library for Multistage-Active Starting Points for Next-Generation Antimalarials” (ACS Infect Dis, 2020).
# In all, about 69,000 compounds went through this assay and about 8,600 (12%) showed an effect of 50% or more. For the sample, strong results were picked, then their nearest neighbours and some compounds at random.
# System: Plasmodium berghei
# Assay: Screen against P. berghei liver stage (PbLuc), transformed with Luciferase, at 10uM
# Assay type: functional, HepG2
# Settings: tested at 10 uM
row,Compound,INHIBITION [%]
1,Cc1ccc(CN(C)C(=O)CNC(=O)N2CCc3ccccc3C2)o1,-1.45
2,COCCn1nc(C(=O)N2CCN(C)CC2C)ccc1=O (stereo not drawn),58.7
3,Cc1nn(C)c(NC(=O)C2SCCc3ccccc32)c1C (stereo not drawn),74
4,Cc1cccc(N2CCCC3(C2)CN(S(=O)(=O)C2CC2)CCO3)c1 (stereo not drawn),20.1
5,c1cc(-c2cnc(C3CCNCC3)cn2)n[nH]1,38.7
6,Cc1cc2n(n1)CC(CNC1CCN(Cc3ccncc3)CC1)CN2 (stereo not drawn),16.1
7,CN(Cc1ccsc1)C(=O)CNC(=O)N1CCc2ccccc2C1,54.8
8,COc1ccc(CN2C[C@@H](OCc3ccccn3)[C@H]3COC[C@H]32)cc1,34.7
9,CCS(=O)(=O)N1CCc2ccc(NC(=O)Nc3ccccc3C)cc21,34.5
10,CCC(C)[C@H](N)c1nnc(SCC(=O)Nc2cc(C)ccc2C)o1 (stereo partly drawn),22.2
11,COc1cccc(NC(=O)N2CCC(O)(C(F)(F)F)C2)c1 (stereo not drawn),79.1
12,Cc1ccc(CN2CCCC3(CCN(Cc4ccoc4)CC3)C2)cc1,82.8
13,O=C(N1CCOCC1)[C@@]12CCO[C@@H]1CCN(CC1CCCCC1)C2,24.5
14,Cn1ccc(C(=O)NCc2ccccc2CN2CCCC2)cc1=O,13.6
15,CCC(Cn1ccnc1)n1cnc2scc(C)c2c1=O (stereo not drawn),14.9
16,O=C(O)c1ccn(COc2c(Cl)cccc2Cl)n1,0.207
17,Cn1nnc2c1CCN(S(C)(=O)=O)C2COCC1CC1 (stereo not drawn),57.1
18,CCc1ncc2c(n1)CN(Cc1cnc(C)cn1)CC2,25.2
19,COc1ccc(-c2nnc(C(C)N3CCC4(CC3)OCCO4)o2)cc1 (stereo not drawn),69.3
20,CN(Cc1noc(-c2ccccc2)n1)C(=O)CSc1nnc(N)s1,18.9
21,Cc1nn(C)cc1C(=O)NCc1csc(C2CC2)n1,18.3
22,CC(NC(=O)Nc1ccc(N2CCCC2)nc1)c1nncn1C (stereo not drawn),9.54
23,Cc1ccc(Cn2cc(Br)c(NS(C)(=O)=O)n2)cc1,19.575

row,Compound,INHIBITION [%]
1,Cc1ncccc1NC(=O)[C@@H]1C[C@@H]2CCN(Cc3cccs3)C[C@H]2O1,8.93
2,CC(C)n1nc(CN2CCCC2=O)c2c1CN(C(=O)c1ccco1)C2,39.5
3,Cc1cc(O)nc(C2CN(CCC(F)(F)F)CCO2)n1 (stereo not drawn),-6.92
4,N#Cc1nc(COc2ccc3c(c2)OCO3)oc1NC1CCCCC1,72.1
5,CN(CCCNC(=O)c1ccc(C#N)cc1)CC(F)(F)F,21.8
6,Cc1ccccc1C(=O)NCC(=O)NCc1ccccn1,46.3
7,CC(=O)Nc1sc2c(c1C(=O)O)CCc1ccccc1-2,11.1
8,CC(C)CC(=O)N1CCC2(CC1)OC(C(N)=O)Cn1ccnc12 (stereo not drawn),7.7
9,Cc1noc(C)c1-c1n[nH]c2c1CN(S(=O)(=O)c1cccs1)CC2,61.8
10,Cc1nnsc1C(=O)NCc1cccnc1N1CCc2ccccc2C1,5.8
11,c1cncc(C(Cn2cnnc2)N2CCOCC2)c1 (stereo not drawn),7.31
12,Cc1cc(C)n(-c2cncc(N3CCN(C(=O)C(C)C)CC3)n2)n1,14
13,CC(C)=CCN1C[C@@H]2CC[C@H]1CN(C(=O)Cn1c(C)cc(C)nc1=O)C2,-35
14,CC(C)Cc1nc(CN(C)CCOc2ccccc2F)no1,34.7
15,CCOc1nc2cnccc2n(CC(=O)Nc2ccccc2OC)c1=O,-1.45
16,CN1CCN(C(=O)c2occc2CN2C(=O)Cc3ccccc32)CC1,37.9
17,CN(C)CCN(Cc1ccc(C#N)cc1)C(=O)c1ccn(C)c(=O)c1,8.38
18,Cc1nc(CN(C)CC2CCCN2c2cccnn2)nc2ccccc12 (stereo not drawn),60.9
19,CC(CN1CCOCC1)NC(=O)N1CCCC1 (stereo not drawn),-15
20,COc1cc(C(=O)NCCS(=O)(=O)N(C)C)c2ccccc2n1,52.9
21,CCN1CCOCC12CCN(C(=O)c1ccsc1)CC2,42.1
22,O=c1[nH]c2cn(-c3ccccc3)c(=O)n2[nH]1,14.2
23,COc1ccc(OC)c(C(C)Nc2ncnc3c2NC(=O)CN3)c1 (stereo not drawn),24.2

row,Compound,INHIBITION [%]
1,CN(CCNC(=O)N1CCCC1)C(=O)OC(C)(C)C,-30.5
2,CN(Cc1ccco1)Cc1ccccc1CNC(=O)c1ccc[nH]1,30.1
3,CC(C)c1nn(C)c(N(C)C)c1CNCc1ccc(CO)c(F)c1,23.7
4,Cn1ccnc1C(NCc1csc(Br)c1)c1ccccc1 (stereo not drawn),51.6
5,CC(C)(C)OC(=O)N1CCN(c2ccc(F)cc2)CC1C(=O)O (stereo not drawn),-5.8
6,CC(C)Oc1ccc(C(=O)N2CC[C@H](O)[C@@H](n3ccnc3)CC2)cc1,26.3
7,Cc1ccc(-c2nc(CNCC3CN(C)CCO3)co2)cc1 (stereo not drawn),-12.2
8,CN1C(=O)C2(CC(=O)Nc3c2cnn3C(C)(C)C)c2c(Cl)cccc21 (stereo not drawn),5.58
9,CN(C)C(=O)N1CCCC(C(=O)N(C)CCCc2cnn(C)c2)C1 (stereo not drawn),47.7
10,CSCc1noc(CNC(=O)C2CCN(C3CCCCC3)CC2)n1,53.9
11,CC(C)c1nnc2n1CC(CNc1cnc3ccccc3n1)CC2 (stereo not drawn),43.4
12,COc1ccc(C)cc1NS(=O)(=O)c1ccc(CCNC(C)=O)s1,-1.04
13,CN1CC2(CNCCN(C(=O)Nc3ccccc3)C2)CC1=O (stereo not drawn),-36.8
14,Cc1nn(C)c(N2CCOCC2)c1CNCc1ccnc(N(C)C)c1,38.7
15,c1cnn(CCN2CCOC(Cn3cccn3)C2)c1 (stereo not drawn),-59.4
16,O=C(C1CCOC1)N1C[C@H]2CN(Cc3cccnc3)C(=O)[C@H]2C1 (stereo partly drawn),17.7
17,O=C(NC1CCN(c2ccccc2OC(F)F)C1)c1cccnc1 (stereo not drawn),27.5
18,O=C1c2ncccc2C(CCO)N1Cc1ccccc1 (stereo not drawn),2.55
19,CC(NC(=O)N1CCN(c2nccs2)CC1)c1nncn1C (stereo not drawn),-15.5
20,COCc1nc2cc(NCc3ccncc3)ccc2o1,18.5
21,Cc1c(C(=O)NCC(C)C)nnn1-c1cccc2c1CCN(C(C)C)C2,38
22,Cc1ccccc1C1(C(=O)N2CCCC(n3cncn3)C2)CC1 (stereo not drawn),27.8
23,Cc1cc(=O)n2c3c(cc(S(=O)(=O)NC4CC4)cc13)CCC2,49.45

row,Compound,INHIBITION [%]
1,CNC(=O)NC(=O)C(NCc1cccs1)c1ccccc1 (stereo not drawn),64.7
2,CC(C)Oc1ccc(CN2CCN3CCN(C)CC3C2)cc1CO (stereo not drawn),-6.97
3,O=C(CSc1ccccc1)N1C[C@@H]2CC[C@H]1CN(Cc1ccncc1)C2,10.4
4,Cc1ccc(OC2(C(=O)NC(C)Cc3ccsc3)CCNCC2)cc1 (stereo not drawn),-8.75
5,Cc1nc(C)c(C(=O)Nc2cnn(CC(=O)NC3CCCC3)c2)s1,54.5
6,COc1cccc([C@@H]2N[C@H](c3nccs3)Cc3ccsc32)c1OC,49.2
7,Cc1noc(-c2cccnc2N(C)Cc2cscn2)n1,68.8
8,CN(C)CCOCc1nnc2n1CCN(CC1CC1)CC2,36.2
9,COCCC(=O)N1CCc2c(CNc3ncccn3)cncc2C1,53.4
10,Cc1ccsc1C(=O)N1CCC2(CC(C(=O)N(C)C(C)C)=NO2)C1 (stereo not drawn),56.6
11,CN(C)C1CCN(C(=O)Cc2csc(-c3ncccn3)n2)CC1,-31.3
12,Cc1cccc(CNC[C@H]2Cn3cc(-c4ccccc4)nc3CO2)n1,-23.2
13,O=C(NC1CC1)c1cccc(Oc2ccc3nncn3n2)c1,-34.4
14,CN(Cc1ccc(OC(F)F)cc1)C(=O)CS(=O)(=O)c1ccc(Cl)cc1,34.7
15,O=C(Cc1ccc(F)cc1)N1CCn2c(Cn3cncn3)cnc2C1,57.9
16,Cc1noc([C@@]23CCO[C@@H]2CCN(C(=O)c2sccc2C)C3)n1,-4.56
17,CNC(=O)CN1CCCC12CCN(C(=O)c1ccc(F)cc1)CC2,42.4
18,CCC(=O)N1CCN(c2nc(C)nc3c(C)nn(C)c23)CC1,27.5
19,CCC[C@H]1CN(S(C)(=O)=O)C[C@@H]1NC(=O)Cc1ccc(F)cc1C,30.3
20,O=C(c1c[nH]cn1)N1CCOCC2(C1)CN(c1ccccc1)C(=O)CO2 (stereo not drawn),8.52
21,COc1ncccc1CN1C[C@H]2CCN(c3ccc(C)nn3)C[C@H]2C1,41.4
22,Cc1nc(CN(C)C2CCN(Cc3ccc(C(N)=O)cc3)C2)no1 (stereo not drawn),-27.8
23,CC(=O)c1c(O)n(C)c2ccc(C)cc12,-10.5

row,Compound,INHIBITION [%]
1,CNc1snc(C)c1C(=O)N1CCC(Nc2ccc(C)nn2)CC1,1.15
2,CO[C@@H]1CCC[C@@H](NC(=O)C(C)(C)c2cccc(F)c2)[C@H]1O,10.855
3,Cc1ccsc1C(=O)N1CC2CC1(C(=O)NCC1CC1)C2,23.5
4,c1cncc(CN2CC[C@H]3O[C@@H](COCC4CCOCC4)CC[C@H]32)c1,33.4
5,CCNc1nc(C)c(C(=O)N2CCC(C(O)Cc3ccccc3)CC2)s1 (stereo not drawn),53.9
6,NC(=O)c1ccc2c(c1)nc1n2CCN(Cc2ccco2)C1,-7.9
7,COCc1ncn2c1CN(S(=O)(=O)Cc1ccc(C)cc1)CC2,-0.55
8,Cc1cnc(CNS(=O)(=O)CCC2CCCO2)o1 (stereo not drawn),57.7
9,O=C(c1ccnnc1)N1C[C@@H]2C[C@@H](c3nc(C4CC4)cs3)O[C@@H]2C1,-60.2
10,Cc1[nH]c(=O)[nH]c(=O)c1CN1CCCC(CCc2ccccc2F)C1 (stereo not drawn),19.7
11,CCN(CC)C(CNC(=O)c1ccc(S(=O)(=O)NC)cc1)c1ccco1 (stereo not drawn),6.12
12,Cc1nnc2n1CCN(C(C(=O)NC(C)C)c1ccccc1)C2 (stereo not drawn),15.2
13,CCN(c1ccccc1)S(=O)(=O)c1cc(C(=O)O)cc2c1CCC2,56.5
14,Cn1cc(CN2CCC(F)(F)C3(CCN(c4ccccn4)C3)C2)cn1 (stereo not drawn),0.618
15,NC(=O)c1ccnc(N2CCCC(CO)(Cc3ccc(F)cc3)C2)c1 (stereo not drawn),43.5
16,Cc1nnc(SCc2ccccn2)s1,44.1
17,CC(C)Nc1cc(-c2c[nH]nc2C2CCN(C(=O)C3CC3)C2)ccn1 (stereo not drawn),87.85
18,CC(C)=CCCC1(C)CCC(=O)N(CCc2nc(N)cc(O)n2)C1 (stereo not drawn),21.5
19,CC(=O)c1cc(Br)cc(F)c1OCC(=O)NC1CC1,-3.72
20,NC(=O)C1CCCN(C(=O)c2ccn(-c3ccc(F)cc3)n2)C1 (stereo not drawn),0.914
21,Cn1cccc1C(=O)N1C[C@@H]2CCCO[C@@H]2[C@H](N2CCOCC2)C1,30.5
